Measured values taken from PubChem BioAssay AID2108 (National Center for Advancing Translational Sciences (NCATS), 2009).
Inconclusive results are not listed. Activity calls are given as the source filed them. Calls come from the whole dose curve; as a rule, active = well fitted curve in the direction sought with a large enough effect; inconclusive = small, poorly fitted or top-dose-only effect, or effect the other way, or another doubt; inactive = no such curve, though single readings can be large or run the other way.

Target: Alpha-galactosidase A (Homo sapiens) (UniProt P06280)
Sequence (P06280 32-429 limits assumed): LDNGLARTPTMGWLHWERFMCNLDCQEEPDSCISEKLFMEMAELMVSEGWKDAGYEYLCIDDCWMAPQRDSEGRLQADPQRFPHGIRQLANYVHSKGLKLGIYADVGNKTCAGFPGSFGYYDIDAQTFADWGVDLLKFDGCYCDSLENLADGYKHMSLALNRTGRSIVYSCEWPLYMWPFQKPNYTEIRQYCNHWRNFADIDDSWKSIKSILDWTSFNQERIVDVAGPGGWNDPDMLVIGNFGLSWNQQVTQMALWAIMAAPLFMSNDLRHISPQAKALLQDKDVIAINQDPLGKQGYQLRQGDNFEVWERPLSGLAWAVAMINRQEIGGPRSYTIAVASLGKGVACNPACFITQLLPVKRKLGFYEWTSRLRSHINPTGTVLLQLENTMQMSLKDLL
Experiment: Confirmation of Inhibitors of Human alpha-Galactosidase Using Spleen Homogenate
Method in brief: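 Human spleen homogenate (1 ug) with 1 mM 4-methylumbelliferyl-alpha-D-galactopyranoside in citrate-phosphate pH 5.0, 0.01% Tween-20, 37C 40 min; compounds 0.5 nM–58 uM final. Stopped at pH 10, fluorescence Ex 365/Em 440; AC50 from Hill fits.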

SMILES | outcome
CC(=O)Nc1cccc2c1C(=O)NC2=O | inactive
CC(=O)N1CCN(c2ccc(NCc3ccc(C(C)C)cc3)cc2)CC1 | inactive
O=C(O)c1c(-c2ccccc2)c2oc3ccccc3c2[nH]c1=O | inactive
CC1=C(C(=O)Nc2ccccc2C)C(c2ccccn2)n2nc(SCc3ccccc3F)nc2N1 (stereo unspecified) | inactive
C(=C/c1nccc2c1[nH]c1ccccc12)/c1ccc2c(c1)OCO2 | inactive
CC1(C)CC(=O)c2cc(C(=O)NCc3ccco3)c(=O)n(-c3ccc(Cl)cc3)c2C1 | inactive
COc1cccc2ccc(/C=C/c3ccc4c(c3)OCO4)nc12 | inactive
N#Cc1c(Cl)cccc1N1CCC(C(N)=O)CC1 | inactive
Cc1cc(C)nc(SCc2cc(=O)c(OC(=O)c3ccco3)co2)n1 | inactive
CN(CCO)S(=O)(=O)c1ccc2c(c1)C(=NNC(N)=O)c1cc(S(=O)(=O)N(C)CCO)ccc1-2 | inactive
O=c1oc2ccccc2cc1-c1csc(Cc2nc3c(s2)CCCC3)n1 | inactive
Cn1c(=O)c2c(nc(NCc3ccc4c(c3)OCO4)n2Cc2ccc(F)cc2)n(C)c1=O | inactive
COc1ccc(C2=NNC(c3cc(Cl)cc4c3OCOC4)C2)c(O)c1 (stereo unspecified) | inactive
CCOc1cc(/C=C2\SC(N)=NC2=O)ccc1O | inactive
O=c1oc2ccc(Cl)cc2cc1-c1nc2c(s1)CCCC2 | inactive
O=c1oc2ccccc2cc1-c1nc2c(s1)CCc1ccccc1-2 | inactive
O=S(=O)(c1ccccc1)N1CCN(Cc2ccccc2)CC1 | inactive
CC(N=C(NC#N)Nc1ccncc1)C(C)(C)C (stereo unspecified) | inactive

SMILES | outcome
CCN(CC)S(=O)(=O)c1ccc2c(c1)C(=NNc1ccccc1)c1cc(S(=O)(=O)N(CC)CC)ccc1-2 | inactive
Cc1cc(/C=N/NC(=O)c2ccc(O)cc2)c(C)n1C1CC1 | inactive
COc1ccc(NS(=O)(=O)c2ccc(O)c(NC(=O)c3cc4c(C)nn(-c5ccc(F)cc5)c4s3)c2)cc1 | inactive
COC(=O)c1ccccc1S(=O)(=O)N1CCOCC1 | inactive
Nc1cnc(Nc2ccc(Br)cc2)nc1N | inactive
CCC1C(=O)NCCN1Cc1nc(-c2ccc(C)s2)oc1C (stereo unspecified) | inactive
CN(CCO)S(=O)(=O)c1ccc2c(c1)C(=NN)c1cc(S(=O)(=O)N(C)CCO)ccc1-2 | inactive
Cc1oc2c(O)c(O)ccc2c(=O)c1-c1cnn(-c2ccccc2)c1 | inactive
Cc1ccc(S(=O)(=O)N2CCOCC2)cc1C | inactive
CCCn1c(=O)c2c(C(F)(F)F)cc(-c3cccs3)nc2n(CCC)c1=O | inactive
COc1ccc(C(=O)N2CCN(c3ccc([N+](=O)[O-])c(NCCc4ccc(OC)c(OC)c4)c3)CC2)cc1 | inactive
CC(C)(C)c1ccc(OCC(=O)NC(Cc2c[nH]c3ccccc23)C(=O)O)cc1 (stereo unspecified) | inactive
COc1cc(/C=C/c2ccc3ccccc3n2)cc(OC)c1O | inactive
CN(C)C=Nc1nc2ccccc2nc1N1CCCC1 | inactive
CC(=O)c1cccc(S(=O)(=O)N2CCOCC2)c1 | inactive
O=C(CSc1ncc(C(F)(F)F)cc1Cl)N1CCN(S(=O)(=O)c2ccccc2)CC1 | inactive
Cc1ccc(S(=O)(=O)N2CCN(C(=O)C3COc4ccccc4O3)CC2)cc1C (stereo unspecified) | inactive
O=C(c1ccccc1)N1CCN(S(=O)(=O)c2ccccc2)CC1 | inactive
